Substitutions are numbered along the chain they refer to.

Holding throughout (test): PBM; 200 nM protein, PBS
What all share (conditions): dsDNA, one strand shown

Assay [1] concerns the target HOXC9 (Homo sapiens, UniProt P31274 178-260, K195R).
In assay [2] the target is HOXC9 (Homo sapiens, UniProt P31274 178-260).
Assay [3] deals with MSX2 (Homo sapiens, UniProt P35548 130-214, R199I).
In assay [4] the target is HOXC9 (Homo sapiens, UniProt P31274 178-260, R193K).
For assay [5], the target named is MSX2 (Homo sapiens, UniProt P35548 130-214).
For assay [6], the target named is HOXC9 (Homo sapiens, UniProt P31274 178-260, R222W).
Assay [7] concerns the target MSX2 (Homo sapiens, UniProt P35548 130-214, F161Y).
The target of assay [8] is HOXB6 (Homo sapiens, UniProt P17509 132-218, K202E).
For assay [9], the target named is HOXD13 (Homo sapiens, UniProt P35453 263-343, T313R).
The target of assay [10] is HOXD13 (Homo sapiens, UniProt P35453 263-343).
Assay [11] has as its target HOXD13 (Homo sapiens, UniProt P35453 263-343, T313A).
The target of assay [12] is HOXB6 (Homo sapiens, UniProt P17509 132-218).
The target in assay [13] is HOXA2 (Homo sapiens, UniProt O43364 129-215, R185T).
Assay [14] concerns the target HOXA2 (Homo sapiens, UniProt O43364 129-215, R185K).
For assay [15], the target named is HOXA2 (Homo sapiens, UniProt O43364 129-215, Y150S).
For assay [16], the target named is HOXA2 (Homo sapiens, UniProt O43364 129-215).
A further assay concerns the target PITX2 (Homo sapiens, UniProt Q99697 72-157).
For assay [17], the target named is T1, NKX2-6 (Homo sapiens, UniProt A6NCS4 118-204).
T1 sequence: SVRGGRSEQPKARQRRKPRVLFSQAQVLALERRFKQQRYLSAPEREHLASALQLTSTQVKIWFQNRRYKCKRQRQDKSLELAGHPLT

The target of assay [18] is T2, NKX2-6 (Homo sapiens, UniProt A6NCS4 118-204, F151L).
T2 sequence: T1 sequence with F34L

Assay [19] addresses CRX (Homo sapiens, UniProt O43186 26-111, E42D).
Assay [20] deals with CRX (Homo sapiens, UniProt O43186 26-111, R41L).
Chain of CRX (Homo sapiens, UniProt O43186 26-111, R41L) (O43186 26-111 R41L): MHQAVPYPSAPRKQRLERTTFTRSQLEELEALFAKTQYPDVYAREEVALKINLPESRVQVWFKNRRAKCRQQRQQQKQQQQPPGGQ

Chain of HOXC9 (Homo sapiens, UniProt P31274 178-260, K195R) (P31274 178-260 K195R): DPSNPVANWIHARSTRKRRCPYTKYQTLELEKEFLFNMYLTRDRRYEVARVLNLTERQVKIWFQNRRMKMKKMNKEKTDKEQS
Chain of HOXD13 (Homo sapiens, UniProt P35453 263-343, T313R) (P35453 263-343 T313R): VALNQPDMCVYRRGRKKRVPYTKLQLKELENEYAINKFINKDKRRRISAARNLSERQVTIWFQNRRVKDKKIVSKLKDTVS
Chain of HOXC9 (Homo sapiens, UniProt P31274 178-260, R193K) (P31274 178-260 R193K): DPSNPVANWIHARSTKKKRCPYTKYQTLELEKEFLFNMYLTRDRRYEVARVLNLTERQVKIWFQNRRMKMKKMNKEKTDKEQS
Chain of HOXC9 (Homo sapiens, UniProt P31274 178-260, R222W) (P31274 178-260 R222W): as the sequence (P31274 178-260 R193K) above, with K16R, R45W counted along it
Chain of HOXC9 (Homo sapiens, UniProt P31274 178-260) (P31274 178-260): as the sequence (P31274 178-260 R193K) above, with K16R counted along it
Chain of HOXD13 (Homo sapiens, UniProt P35453 263-343) (P35453 263-343): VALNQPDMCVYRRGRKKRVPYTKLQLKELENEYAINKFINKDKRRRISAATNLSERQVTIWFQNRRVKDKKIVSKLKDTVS
Chain of HOXA2 (Homo sapiens, UniProt O43364 129-215, R185T) (O43364 129-215 R185T): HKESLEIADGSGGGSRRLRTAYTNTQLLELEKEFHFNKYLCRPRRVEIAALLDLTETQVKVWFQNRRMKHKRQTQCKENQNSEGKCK
Chain of HOXD13 (Homo sapiens, UniProt P35453 263-343, T313A) (P35453 263-343 T313A): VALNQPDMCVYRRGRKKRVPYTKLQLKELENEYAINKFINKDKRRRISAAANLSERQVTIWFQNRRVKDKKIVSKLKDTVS
Chain of HOXA2 (Homo sapiens, UniProt O43364 129-215) (O43364 129-215): as the sequence (O43364 129-215 R185T) above, with T57R counted along it
Chain of HOXB6 (Homo sapiens, UniProt P17509 132-218, K202E) (P17509 132-218 K202E): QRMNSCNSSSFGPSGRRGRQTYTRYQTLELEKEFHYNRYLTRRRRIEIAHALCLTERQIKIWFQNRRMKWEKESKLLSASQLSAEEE
Chain of HOXA2 (Homo sapiens, UniProt O43364 129-215, Y150S) (O43364 129-215 Y150S): as the sequence (O43364 129-215 R185T) above, with Y22S, T57R counted along it
Chain of HOXB6 (Homo sapiens, UniProt P17509 132-218) (P17509 132-218): as the sequence (P17509 132-218 K202E) above, with E71K counted along it
Chain of HOXA2 (Homo sapiens, UniProt O43364 129-215, R185K) (O43364 129-215 R185K): as the sequence (O43364 129-215 R185T) above, with T57K counted along it
Chain of CRX (Homo sapiens, UniProt O43186 26-111, E42D) (O43186 26-111 E42D): as the sequence (O43186 26-111 R41L) above, with L16R, E17D counted along it
Chain of MSX2 (Homo sapiens, UniProt P35548 130-214, R199I) (P35548 130-214 R199I): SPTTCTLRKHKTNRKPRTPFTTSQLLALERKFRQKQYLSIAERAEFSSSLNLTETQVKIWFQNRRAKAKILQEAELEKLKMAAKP
Chain of MSX2 (Homo sapiens, UniProt P35548 130-214) (P35548 130-214): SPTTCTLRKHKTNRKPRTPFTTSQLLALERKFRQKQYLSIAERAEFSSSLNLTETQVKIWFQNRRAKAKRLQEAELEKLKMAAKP
Chain of MSX2 (Homo sapiens, UniProt P35548 130-214, F161Y) (P35548 130-214 F161Y): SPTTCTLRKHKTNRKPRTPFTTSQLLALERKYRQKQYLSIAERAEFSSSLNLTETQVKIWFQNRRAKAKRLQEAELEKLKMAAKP

On to GCGTCGCC, for which the binding signal with HOXC9 [1] is 9.69 upbm affinity estimate (log intensity, higher = more binding, comparable within an allelic series); with HOXC9 [2] it was 9.74 upbm affinity estimate (log intensity, higher = more binding, comparable within an allelic series); with MSX2 [3], 9.45 upbm affinity estimate (log intensity, higher = more binding, comparable within an allelic series); with HOXC9 [4], 9.48 upbm affinity estimate (log intensity, higher = more binding, comparable within an allelic series); with MSX2 [5], 9.4 upbm affinity estimate (log intensity, higher = more binding, comparable within an allelic series); with HOXC9 [6] it was 9.77 upbm affinity estimate (log intensity, higher = more binding, comparable within an allelic series). Besides, the binding signal in the assay with MSX2 [7] is 9.49 upbm affinity estimate (log intensity, higher = more binding, comparable within an allelic series).
Consider CCCCCCAC, for which the binding signal with HOXC9 [1] was 9.36 upbm affinity estimate (log intensity, higher = more binding, comparable within an allelic series); in the assay with HOXB6 [8], 8.84 upbm affinity estimate (log intensity, higher = more binding, comparable within an allelic series); in the assay with HOXC9 [2], 9.41 upbm affinity estimate (log intensity, higher = more binding, comparable within an allelic series); with HOXD13 [9], 9.08 upbm affinity estimate (log intensity, higher = more binding, comparable within an allelic series); in the assay with HOXC9 [4] it was 9.4 upbm affinity estimate (log intensity, higher = more binding, comparable within an allelic series); with HOXD13 [10], 9.3 upbm affinity estimate (log intensity, higher = more binding, comparable within an allelic series). Moreover, the binding signal was 9.15 upbm affinity estimate (log intensity, higher = more binding, comparable within an allelic series) with HOXD13 [11]; 9.29 upbm affinity estimate (log intensity, higher = more binding, comparable within an allelic series) with HOXC9 [6]; 8.7 upbm affinity estimate (log intensity, higher = more binding, comparable within an allelic series) with HOXB6 [12].
On to CACGCGGG, for which the binding signal was 9.44 upbm affinity estimate (log intensity, higher = more binding, comparable within an allelic series) with HOXC9 [1]; 7.04 upbm affinity estimate (log intensity, higher = more binding, comparable within an allelic series) with HOXA2 [13]; 9.53 upbm affinity estimate (log intensity, higher = more binding, comparable within an allelic series) in the assay with HOXC9 [2]; 9.49 upbm affinity estimate (log intensity, higher = more binding, comparable within an allelic series) with HOXC9 [4]; 10.2 upbm affinity estimate (log intensity, higher = more binding, comparable within an allelic series) with HOXA2 [14]; 9.63 upbm affinity estimate (log intensity, higher = more binding, comparable within an allelic series) with HOXC9 [6]. Moreover, the binding signal with HOXA2 [15] was 10.4 upbm affinity estimate (log intensity, higher = more binding, comparable within an allelic series); in the assay with HOXA2 [16], 7.18 upbm affinity estimate (log intensity, higher = more binding, comparable within an allelic series).
Take ATTTGTTC: the binding signal with HOXC9 [1] is 11 upbm affinity estimate (log intensity, higher = more binding, comparable within an allelic series); with HOXA2 [13], 9.37 upbm affinity estimate (log intensity, higher = more binding, comparable within an allelic series); with HOXC9 [2], 10.9 upbm affinity estimate (log intensity, higher = more binding, comparable within an allelic series); in the assay with HOXC9 [4], 11 upbm affinity estimate (log intensity, higher = more binding, comparable within an allelic series); with HOXA2 [15], 10.8 upbm affinity estimate (log intensity, higher = more binding, comparable within an allelic series); in the assay with HOXA2 [16], 9.22 upbm affinity estimate (log intensity, higher = more binding, comparable within an allelic series).
Regarding GCAGCGCC, the binding signal was 9.72 upbm affinity estimate (log intensity, higher = more binding, comparable within an allelic series) with HOXC9 [1]; 9.88 upbm affinity estimate (log intensity, higher = more binding, comparable within an allelic series) with HOXC9 [2]; 9.55 upbm affinity estimate (log intensity, higher = more binding, comparable within an allelic series) with HOXD13 [9]; 7.75 upbm affinity estimate (log intensity, higher = more binding, comparable within an allelic series) with PITX2; 9.72 upbm affinity estimate (log intensity, higher = more binding, comparable within an allelic series) with HOXC9 [4]; 9.61 upbm affinity estimate (log intensity, higher = more binding, comparable within an allelic series) with HOXD13 [10]. For the same sequence, the binding signal with HOXD13 [11] was 9.59 upbm affinity estimate (log intensity, higher = more binding, comparable within an allelic series); with HOXC9 [6] it was 9.72 upbm affinity estimate (log intensity, higher = more binding, comparable within an allelic series).
Turning to CCTCTCCA, the binding signal is 9.58 upbm affinity estimate (log intensity, higher = more binding, comparable within an allelic series) with HOXC9 [1]; 9.63 upbm affinity estimate (log intensity, higher = more binding, comparable within an allelic series) with HOXC9 [2]; 11.5 upbm affinity estimate (log intensity, higher = more binding, comparable within an allelic series) in the assay with NKX2-6 [17]; 9.69 upbm affinity estimate (log intensity, higher = more binding, comparable within an allelic series) with HOXC9 [4]; 9.51 upbm affinity estimate (log intensity, higher = more binding, comparable within an allelic series) with NKX2-6 [18]; 9.7 upbm affinity estimate (log intensity, higher = more binding, comparable within an allelic series) with HOXC9 [6].
Take AGATTAAA: the binding signal is 11.2 upbm affinity estimate (log intensity, higher = more binding, comparable within an allelic series) with HOXC9 [1]; 12.7 upbm affinity estimate (log intensity, higher = more binding, comparable within an allelic series) with CRX [19]; 11.1 upbm affinity estimate (log intensity, higher = more binding, comparable within an allelic series) in the assay with HOXC9 [2]; 12.3 upbm affinity estimate (log intensity, higher = more binding, comparable within an allelic series) with PITX2; 11.2 upbm affinity estimate (log intensity, higher = more binding, comparable within an allelic series) in the assay with HOXC9 [4]; 12.5 upbm affinity estimate (log intensity, higher = more binding, comparable within an allelic series) with CRX [20].
ACGATAAA: the binding signal with HOXC9 [1] was 11.7 upbm affinity estimate (log intensity, higher = more binding, comparable within an allelic series); with HOXC9 [2], 11.8 upbm affinity estimate (log intensity, higher = more binding, comparable within an allelic series); with HOXD13 [9], 10.1 upbm affinity estimate (log intensity, higher = more binding, comparable within an allelic series); with HOXC9 [4], 11.8 upbm affinity estimate (log intensity, higher = more binding, comparable within an allelic series); with HOXD13 [10], 10.8 upbm affinity estimate (log intensity, higher = more binding, comparable within an allelic series).
As for ATAGTCAA, the binding signal was 10.7 upbm affinity estimate (log intensity, higher = more binding, comparable within an allelic series) with HOXC9 [1]; 10.7 upbm affinity estimate (log intensity, higher = more binding, comparable within an allelic series) with HOXC9 [2]; 10.8 upbm affinity estimate (log intensity, higher = more binding, comparable within an allelic series) in the assay with HOXC9 [4].
Regarding TGATTGCA, the binding signal with HOXC9 [1] was 11.1 upbm affinity estimate (log intensity, higher = more binding, comparable within an allelic series); with HOXC9 [2] it was 11 upbm affinity estimate (log intensity, higher = more binding, comparable within an allelic series); with HOXC9 [4], 11.2 upbm affinity estimate (log intensity, higher = more binding, comparable within an allelic series).
As for TTCATAAA, the binding signal was 11.7 upbm affinity estimate (log intensity, higher = more binding, comparable within an allelic series) with HOXC9 [1]; 11.7 upbm affinity estimate (log intensity, higher = more binding, comparable within an allelic series) with HOXC9 [2]; 11.7 upbm affinity estimate (log intensity, higher = more binding, comparable within an allelic series) with HOXC9 [4].
Consider GAGGGTCC, for which the binding signal with HOXC9 [1] is 9.32 upbm affinity estimate (log intensity, higher = more binding, comparable within an allelic series); in the assay with HOXB6 [8], 8.91 upbm affinity estimate (log intensity, higher = more binding, comparable within an allelic series); with HOXC9 [2] it was 9.31 upbm affinity estimate (log intensity, higher = more binding, comparable within an allelic series); with HOXC9 [4], 9.32 upbm affinity estimate (log intensity, higher = more binding, comparable within an allelic series); with HOXC9 [6], 9.63 upbm affinity estimate (log intensity, higher = more binding, comparable within an allelic series); with HOXB6 [12], 8.74 upbm affinity estimate (log intensity, higher = more binding, comparable within an allelic series).
Consider CCTACTCG, for which the binding signal with HOXC9 [1] was 9.67 upbm affinity estimate (log intensity, higher = more binding, comparable within an allelic series); with HOXC9 [2] it was 9.65 upbm affinity estimate (log intensity, higher = more binding, comparable within an allelic series); with PITX2, 8.18 upbm affinity estimate (log intensity, higher = more binding, comparable within an allelic series); with HOXC9 [4], 9.59 upbm affinity estimate (log intensity, higher = more binding, comparable within an allelic series); with HOXC9 [6], 9.71 upbm affinity estimate (log intensity, higher = more binding, comparable within an allelic series).

The values are drawn from PMC11006913.
